Measured values published in article PMC4336329 (PLoS ONE, 2015).
Out of some 310,000 compounds screened, about 14,000 (4.5%) showed an effect of 50% or more. The effect is printed as a negative number. The sample as a whole holds a higher share of strong results than the screen did.

molecular target: human ether-à-go-go-related gene (hERG) potassium channel (human, UniProt Q12809); assay: primary screen, population patch clamp on CHO cells stably expressing hERG; higher = less effect of the substance
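Note: peak tail current of the secondary pulse compared with the same well before compound.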

Sequence of human ether-à-go-go-related gene (hERG) potassium channel (Q12809 whole entry, looked up): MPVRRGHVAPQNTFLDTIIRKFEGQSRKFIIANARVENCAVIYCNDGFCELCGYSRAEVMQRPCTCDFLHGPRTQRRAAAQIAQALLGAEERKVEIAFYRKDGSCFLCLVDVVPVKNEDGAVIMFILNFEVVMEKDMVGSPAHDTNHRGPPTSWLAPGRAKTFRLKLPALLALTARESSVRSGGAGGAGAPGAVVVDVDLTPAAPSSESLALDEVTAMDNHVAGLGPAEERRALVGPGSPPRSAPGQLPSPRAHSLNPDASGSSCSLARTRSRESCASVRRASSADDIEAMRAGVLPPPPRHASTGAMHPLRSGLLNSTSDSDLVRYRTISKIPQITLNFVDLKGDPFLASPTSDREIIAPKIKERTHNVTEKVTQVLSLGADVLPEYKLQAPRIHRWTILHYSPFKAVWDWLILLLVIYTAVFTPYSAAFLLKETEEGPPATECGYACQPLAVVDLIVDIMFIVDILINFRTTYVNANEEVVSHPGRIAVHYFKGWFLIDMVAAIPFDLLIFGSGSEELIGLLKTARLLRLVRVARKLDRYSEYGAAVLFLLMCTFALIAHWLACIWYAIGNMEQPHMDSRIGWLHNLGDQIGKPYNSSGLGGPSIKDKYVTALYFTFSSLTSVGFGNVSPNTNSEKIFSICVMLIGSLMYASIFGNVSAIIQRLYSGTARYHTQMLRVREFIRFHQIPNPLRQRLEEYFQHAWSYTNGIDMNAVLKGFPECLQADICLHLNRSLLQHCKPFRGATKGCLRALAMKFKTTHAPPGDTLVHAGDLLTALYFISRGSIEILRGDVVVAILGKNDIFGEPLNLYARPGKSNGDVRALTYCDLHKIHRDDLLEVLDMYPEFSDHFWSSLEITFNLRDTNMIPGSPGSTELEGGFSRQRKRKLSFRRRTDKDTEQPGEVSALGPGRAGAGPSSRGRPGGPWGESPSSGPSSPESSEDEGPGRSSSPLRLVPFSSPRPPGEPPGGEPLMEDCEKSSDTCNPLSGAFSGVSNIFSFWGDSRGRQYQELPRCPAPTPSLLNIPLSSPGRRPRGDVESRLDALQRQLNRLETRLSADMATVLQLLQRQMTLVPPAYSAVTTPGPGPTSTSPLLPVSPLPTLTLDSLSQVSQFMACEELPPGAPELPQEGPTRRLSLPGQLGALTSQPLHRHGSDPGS

| SMILES | hERG current change (%, negative = inhibition) at 10uM [%] |
| --- | --- |
| CCCCNC(=O)c1cc2c(=O)n3cccc(C)c3nc2n(Cc2ccccc2)c1=N | -77.6 |
| O=C(c1ccc(F)cc1)C1CCN(Cc2ccc(F)cc2)CC1 | -47.7 |
| O=C(Nc1ccc(-n2cccn2)cc1)C1CCN(Cc2ccsc2)CC1 | -81.1 |
| CC(=O)c1cn(Cc2ccc(C#N)cc2)c2ccccc12 | -19.9 |
| COc1ccc([C@@H]2[C@@H]3C(=O)N(C(C)(C)C)C(=O)[C@@H]3[C@]3(Cc4ccccc4)C(=O)N(c4ccc(C)cc4)C(=O)N23)cc1 | 2.04 |
| COc1ccc(OC)c(C(C)NC(=S)NC2CCCCC2)c1 (centres unmarked) | -6.58 |
| Cc1ccc(NC(=O)N2CCC(C(=O)c3ccc(F)cc3)CC2)cc1 | -3.84 |
| Cc1ccc2oc(=O)cc(CN3CCCCC3)c2c1 | 15.9 |
| Cn1c(SCc2ccc(C#N)cc2)nnc1-c1ccncc1 | -19.7 |
| COc1ccc(CCN(C)C2CCCN(C(=O)CCSC)C2)cc1OC (centres unmarked) | -57.2 |
| Cc1ccc(C(C)C)c(OCc2nnc(SCC(=O)Nc3ncc(C)s3)n2C)c1 | -4.11 |
| N#CCCn1cc(/C=N/NC(N)=S)c(-c2ccccc2)n1 | -28 |
| NC(=O)NC(=O)CSc1nnc(-c2ccco2)n1Cc1ccccc1 | 5.78 |
| CC1CCc2c(sc(NC(=O)C(=O)NCc3ccco3)c2C#N)C1 (centres unmarked) | -66.3 |
| c1ccc2c(c1)CC1(CCCC1)n1nnnc1-2 | -19.4 |
| COc1ccc(N2C(=O)CC(N3CCN(c4ccc(Cl)cc4)CC3)C2=O)cc1 (centres unmarked) | -4.94 |
| CCN1CCN(S(=O)(=O)c2ccc(F)c(C(=O)Nc3c(F)cc(F)cc3Br)c2)CC1 | -17.1 |
| CCOc1ccc(-c2cc(C(=O)N3CCN(c4ccccn4)CC3)c3ccccc3n2)cc1 | 2.79 |
| CCN(CC(=O)Nc1c(F)cccc1F)C(=O)Cc1c(C)nc2ccccc2c1C | -55.1 |

| SMILES | hERG current change (%, negative = inhibition) at 10uM [%] |
| --- | --- |
| CCn1c(=O)c2c3c(sc2n2cnnc12)CCC3 | 20 |
| FC(F)(F)Oc1ccc(NC(=S)NCc2ccccc2)cc1 | 4.62 |
| CCCOC1CCCN(C(=O)c2cc(COc3ccc(-n4cncn4)cc3)on2)C1 (centres unmarked) | -79 |
| Cc1ccccc1C(=NCCCN(C)C)c1ccccc1C.Cl | -21.7 |
| Nc1nonc1-n1nnc(C(=O)N/N=C/c2ccc(Br)cc2)c1CSC1=NCCS1 | -3.36 |
| C/C(=N\NC(=O)c1ccc([N+](=O)[O-])cc1)c1cccc([N+](=O)[O-])c1 | 5.82 |
| CCOC(=O)c1c(-c2ccccc2)csc1NC(=O)CCN1CCOCC1.O=C(O)C(=O)O | -33.2 |
| CCOc1ccc2c(c1)sc(N)[n+]2Cc1cc(C)cc2cccnc12.[Br-] | -74.9 |
| O=C(c1n[nH]c(=O)c2ccccc12)N1CCN(Cc2ccc3c(c2)OCO3)CC1 | 2.15 |
| COc1ccc(C(=O)Nc2ccccc2)cc1NC(=O)c1cccs1 | -74 |
| COc1ccc([C@H]2CC(=O)C=C(c3ccc(CO)cc3)C2)cc1 | -4.98 |
| COc1ccc(S(=O)(=O)N2CCC(n3cnc4ccccc43)CC2)cc1 | -64.9 |
| O=C(CSc1nc2c(c(=O)n1-c1ccccc1)SCC2)N1CCOCC1 | 5.25 |
| O=c1c2ccccc2nc(-c2ccco2)n1/N=C/c1ccco1 | 13.1 |
| CCC1(C)Cc2c(sc3c2c(=O)n(-c2ccccc2)c(=O)n3C)CO1 (centres unmarked) | 5.26 |
| O=C(CN1CCOCC1)Nc1scc(-c2ccccc2)c1C(=O)N1CCOCC1 | -34.9 |
| CCCn1c(N)c(C(=O)CSc2nnnn2-c2ccc(O)cc2)c(=O)n(C)c1=O | 5.2 |
| CC(C)(Oc1ccc(CCNC(=O)c2ccc(-c3ccccc3)o2)cc1)C(=O)O | 14 |
| CN(C)c1ccc(C(CC(=O)O)C(=O)O)cc1 (centres unmarked) | 14.4 |

| SMILES | hERG current change (%, negative = inhibition) at 10uM [%] |
| --- | --- |
| COc1ccc(C(CNC(=O)c2cccc(S(=O)(=O)N3CCCCC3)c2)N2CCCC2)cc1 (centres unmarked) | -43.8 |
| O=C(NCCCN1CCOCC1)c1ccccc1N1C(=O)[C@@H]2Cc3c([nH]c4ccccc34)C(c3cccc(Cl)c3)N2C1=O (some centres unmarked) | -72.3 |
| COc1ccc(NC(=O)CN(c2ccc(OC)c(Cl)c2)S(=O)(=O)c2ccccc2)c(OC)c1 | 8.77 |
| CC(=O)C[C@H]1c2ccccc2S(=O)(=O)N1c1ccccc1 | 23 |
| NC(=O)c1ccc(NC(=O)CSc2nnc(-c3ccc4c(c3)OCO4)o2)cc1 | 2.05 |
| CCCCCCCCCCOC(=O)Cn1c(COc2ccccc2)[n+](C)c2ccccc21.[Cl-] | -76.1 |
| COc1ccc2c(c1)C(NS(=O)(=O)OCC(Cl)(Cl)Cl)CCC2 (centres unmarked) | -0.647 |
| COc1ccc(C)cc1NS(=O)(=O)c1ccc2c(c1)oc(=O)n2C | 16.2 |
| Cc1c(C)n(Cc2ccccc2)c2ccc(C(=O)NCCN3CCOCC3)cc12 | -3.43 |
| O=C(c1ccc(CS(=O)Cc2ccc(Cl)cc2)o1)N1CCN(c2ccccc2F)CC1 (centres unmarked) | -55.8 |
| CCCN1C=CC(=CC=C(C#N)C#N)C=C1 | -3.42 |
| CS(=O)Cc1cc(Oc2ccccc2)nc(-c2ccncc2)n1 (centres unmarked) | -16.5 |
| O=C(/C=C/c1ccc(F)cc1)N1CCCc2ccccc21 | -62.7 |
| Cc1ccnc(NC(=O)CCCc2ccccc2)c1 | 13 |
| COc1ccc2oc(C(=O)OCC(=O)N3CCCCC3)c(C)c2c1 | 8.71 |
| Cc1oc(-c2cc(F)ccc2F)nc1CN1CCC(C(=O)N2CCOCC2)CC1 | -42.8 |
| C#CCOCCOCCOCCNc1nc(N2CCN(C(=O)CCCCCCCCCCNC(=O)Cn3cc(CCCCCN)nn3)CC2)nc(N2CCN(C(=O)CCCCCCCCCCNC(=O)[C@@H](CCC(=O)O)n3cc(CCCCCN)nn3)CC2)n1 | -5.58 |
| N#Cc1c(NCCO)nc(NCc2ccccc2)c2c1CCN(Cc1ccccc1)C2 | -27.1 |
